# Laboratory results published in the supplement of paper PMC8728848.
# The sample as a whole holds a higher share of the strongest signals than the screen did.
# Legend:
# Assay in all cases: glycan array binding signal (z-score within array); higher = stronger binding
# Conditions in all cases: glycan notation: IUPAC condensed, linker removed; mutation: D109R
# [1] = target: Fuc(a1-2)Gal(b1-3)GlcNAc(b1-3)Gal(b1-4)Glc
# Summary of the method: (§1)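 Glycan array binding is given as a within-array Z-score, which can be read as non-binding when negative. The arrays, 3228 of them, came from the Consortium for Functional Glycomics database and were retained only where the protein sequence was available. Z-scores were averaged across arrays of the same protein sequence at different concentrations or buffers and across linkers.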
# [2] = target: Fuc(a1-2)Gal(b1-3)[Fuc(a1-4)]GlcNAc(b1-3)[Gal(b1-4)GlcNAc(b1-6)]Gal(b1-4)Glc
# Summary of the method: as §1
# [3] = target: Fuc(a1-2)Gal6S(b1-3)GlcNAc6S
# Summary of the method: as §1
# [4] = target: Fuc(a1-2)Gal6S(b1-4)Glc6S
# Summary of the method: as §1
# [5] = target: Fuc(a1-2)[Gal(a1-3)]Gal(b1-3)GlcNAc(b1-3)GalNAc
# Summary of the method: as §1
# [6] = target: Fuc(a1-2)[Gal(a1-3)]Gal(b1-4)GlcNAc(b1-3)GalNAc
# Summary of the method: as §1
# [7] = target: Fuc(a1-2)[GalNAc(b1-3)]Gal
# Summary of the method: as §1
# [8] = target: Fuc(a1-3)[Gal3S(b1-4)]GlcNAc6S
# Summary of the method: as §1
# [9] = target: Gal(a1-3)Gal(b1-4)GlcNAc
# Summary of the method: as §1
# [10] = target: Gal(a1-4)Gal(b1-4)GlcNAc
# Summary of the method: as §1
# [11] = target: Gal(b1-3)Gal(b1-4)GlcNAc
# Summary of the method: as §1
# [12] = target: Gal(b1-3)GalNAc
# Summary of the method: as §1
# [13] = target: Gal(b1-3)GalNAc(a1-3)[Fuc(a1-2)]Gal(b1-4)GlcNAc
# Summary of the method: as §1
# [14] = target: Gal(b1-3)GlcNAc(a1-6)Gal(b1-4)GlcNAc
# Summary of the method: as §1
# [15] = target: Gal(b1-3)GlcNAc(b1-2)[Gal(b1-3)GlcNAc(b1-6)]Man(a1-6)[Gal(b1-3)GlcNAc(b1-2)Man(a1-3)]Man(b1-4)GlcNAc(b1-4)GlcNAc
# Summary of the method: as §1
# [16] = target: Gal(b1-3)GlcNAc(b1-3)Gal(b1-4)GlcNAc(b1-6)[Gal(b1-3)GlcNAc(b1-3)]Gal(b1-4)Glc
# Summary of the method: as §1
# [17] = target: Gal(b1-3)[Fuc(a1-4)]GlcNAc
# Summary of the method: as §1
# [18] = target: Gal(b1-4)Glc
# Summary of the method: as §1
# [19] = target: Gal(b1-4)GlcNAc(a1-6)Gal(b1-4)GlcNAc
# Summary of the method: as §1
# [20] = target: Gal(b1-4)GlcNAc(b1-2)Man(a1-3)[GlcNAc(b1-2)Man(a1-6)]Man(b1-4)GlcNAc(b1-4)GlcNAc
# Summary of the method: as §1
# [21] = target: Gal(b1-4)GlcNAc(b1-3)Gal(b1-4)GlcNAc(b1-2)[Gal(b1-4)GlcNAc(b1-3)Gal(b1-4)GlcNAc(b1-6)]Man(a1-6)[Gal(b1-4)GlcNAc(b1-3)Gal(b1-4)GlcNAc(b1-2)Man(a1-3)]Man(b1-4)GlcNAc(b1-4)[Fuc(a1-6)]GlcNAc
# Summary of the method: as §1
# [22] = target: Gal(b1-4)GlcNAc(b1-3)Gal(b1-4)GlcNAc(b1-3)Gal(b1-4)GlcNAc(b1-2)[Gal(b1-4)GlcNAc(b1-3)Gal(b1-4)GlcNAc(b1-3)Gal(b1-4)GlcNAc(b1-6)]Man(a1-6)[Gal(b1-4)GlcNAc(b1-3)Gal(b1-4)GlcNAc(b1-3)Gal(b1-4)GlcNAc(b1-2)Man(a1-3)]Man(b1-4)GlcNAc(b1-4)[Fuc(a1-6)]GlcNAc
# Summary of the method: as §1
# [23] = target: Gal(b1-4)GlcNAc(b1-3)Gal(b1-4)GlcNAc(b1-3)Gal(b1-4)GlcNAc(b1-3)Gal(b1-4)GlcNAc(b1-2)Man(a1-3)[Gal(b1-4)GlcNAc(b1-3)Gal(b1-4)GlcNAc(b1-3)Gal(b1-4)GlcNAc(b1-3)Gal(b1-4)GlcNAc(b1-2)Man(a1-6)]Man(b1-4)GlcNAc(b1-4)GlcNAc
# Summary of the method: as §1
# [24] = target: Gal(b1-4)GlcNAc(b1-3)Gal(b1-4)GlcNAc(b1-3)Gal(b1-4)GlcNAc(b1-3)Gal(b1-4)GlcNAc(b1-2)[Gal(b1-4)GlcNAc(b1-3)Gal(b1-4)GlcNAc(b1-3)Gal(b1-4)GlcNAc(b1-3)Gal(b1-4)GlcNAc(b1-6)]Man(a1-6)[Gal(b1-4)GlcNAc(b1-3)Gal(b1-4)GlcNAc(b1-3)Gal(b1-4)GlcNAc(b1-3)Gal(b1-4)GlcNAc(b1-2)Man(a1-3)]Man(b1-4)GlcNAc(b1-4)[Fuc(a1-6)]GlcNAc
# Summary of the method: as §1
# [25] = target: Gal(b1-4)GlcNAc(b1-3)Gal(b1-4)GlcNAc(b1-3)Gal(b1-4)GlcNAc(b1-3)Gal(b1-4)GlcNAc(b1-3)Gal(b1-4)GlcNAc(b1-2)Man(a1-3)[Gal(b1-4)GlcNAc(b1-3)Gal(b1-4)GlcNAc(b1-3)Gal(b1-4)GlcNAc(b1-3)Gal(b1-4)GlcNAc(b1-3)Gal(b1-4)GlcNAc(b1-2)Man(a1-6)]Man(b1-4)GlcNAc(b1-4)GlcNAc
# Summary of the method: as §1
# [26] = target: Gal(b1-4)GlcNAc(b1-3)Gal(b1-4)GlcNAc(b1-3)Gal(b1-4)GlcNAc(b1-3)Gal(b1-4)GlcNAc(b1-3)Gal(b1-4)GlcNAc(b1-2)[Gal(b1-4)GlcNAc(b1-3)Gal(b1-4)GlcNAc(b1-3)Gal(b1-4)GlcNAc(b1-3)Gal(b1-4)GlcNAc(b1-3)Gal(b1-4)GlcNAc(b1-6)]Man(a1-6)[Gal(b1-4)GlcNAc(b1-3)Gal(b1-4)GlcNAc(b1-3)Gal(b1-4)GlcNAc(b1-3)Gal(b1-4)GlcNAc(b1-3)Gal(b1-4)GlcNAc(b1-2)Man(a1-3)]Man(b1-4)GlcNAc(b1-4)[Fuc(a1-6)]GlcNAc
# Summary of the method: as §1
# [27] = target: Gal3S(b1-3)GlcNAc
# Summary of the method: as §1
# [28] = target: Gal6P(b1-4)GlcNAc
# Summary of the method: as §1
# [29] = target: GalNAc(b1-3)GalNAc
# Summary of the method: as §1
# [30] = target: GalNAc(b1-4)GlcNAc(b1-3)GalNAc(b1-4)GlcNAc
# Summary of the method: as §1
# [31] = target: GalNAc3S(b1-4)GlcNAc3S
# Summary of the method: as §1
# [32] = target: GalNAc3S(b1-4)[Fuc(a1-3)]GlcNAc
# Summary of the method: as §1
# [33] = target: GlcNAc(a1-6)Gal(b1-4)GlcNAc
# Summary of the method: as §1
# [34] = target: GlcNAc(b1-4)GlcNAc(b1-4)GlcNAc
# Summary of the method: as §1
# [35] = target: GlcNAc(b1-4)GlcNAc(b1-4)GlcNAc(b1-4)GlcNAc(b1-4)GlcNAc
# Summary of the method: as §1
# [36] = target: GlcNAc6S(b1-3)Gal(b1-4)GlcNAc
# Summary of the method: as §1
# [37] = target: MurNAc(b1-4)GlcNAc
# Summary of the method: as §1
# [38] = target: Neu5Ac(a2-3)Gal(b1-3)GalNAc(b1-3)Gal(a1-4)Gal(b1-4)Glc
# Summary of the method: as §1
# [39] = target: Neu5Ac(a2-3)Gal(b1-4)GlcNAc(b1-2)Man(a1-3)[Neu5Ac(a2-3)Gal(b1-4)GlcNAc(b1-2)Man(a1-6)]Man(b1-4)GlcNAc(b1-4)[Fuc(a1-6)]GlcNAc
# Summary of the method: as §1
# [40] = target: Neu5Ac(a2-6)Gal(b1-4)GlcNAc(b1-2)Man(a1-3)[Neu5Ac(a2-3)Gal(b1-4)GlcNAc(b1-2)Man(a1-6)]Man(b1-4)GlcNAc(b1-4)GlcNAc
# Summary of the method: as §1
# [41] = target: Neu5Ac(a2-6)Gal(b1-4)GlcNAc(b1-2)Man(a1-3)[Neu5Ac(a2-6)Gal(b1-4)GlcNAc(b1-2)Man(a1-6)]Man(b1-4)GlcNAc(b1-4)[Fuc(a1-6)]GlcNAc
# Summary of the method: as §1
# [42] = target: Neu5Ac(a2-6)Gal(b1-4)GlcNAc(b1-3)Gal(b1-4)GlcNAc(b1-3)GalNAc
# Summary of the method: as §1
# [43] = target: Neu5Ac(a2-6)Gal(b1-4)GlcNAc(b1-3)[Neu5Ac(a2-6)Gal(b1-4)GlcNAc(b1-6)]GalNAc
# Summary of the method: as §1
# [44] = target: Neu5Ac(a2-6)Gal(b1-4)GlcNAc6S
# Summary of the method: as §1
# [45] = target: Neu5Ac(a2-6)GalNAc(b1-4)GlcNAc
# Summary of the method: as §1
# [46] = target: Neu5Ac(a2-8)Neu5Ac(a2-8)Neu5Ac(a2-3)Gal(b1-4)Glc
# Summary of the method: as §1
# [47] = target: Neu5Ac(a2-8)Neu5Ac(a2-8)Neu5Ac(a2-3)[GalNAc(b1-4)]Gal(b1-4)Glc
# Summary of the method: as §1
binder,measurement,setting,value
MpL2 (Macrolepiota procera) (protein) MSTQVSSGQTYKITNVKAGTVIDLSGEDNKSIIGYPYHSGKNQQWTFNWTGKAWTLRSASSGSYLGIEGTPADGTRLVAVNDPFEWHIWRDEANENAFRIFVPFTNYNLRLSGYGDTTPGTPVQLWWTWEGLHQTWTIDRP,glycan array binding signal (z-score),[1],-0.257
same,glycan array binding signal (z-score),[2],-0.099
same,glycan array binding signal (z-score),[3],-0.247
same,glycan array binding signal (z-score),[4],-0.259
same,glycan array binding signal (z-score),[5],-0.266
same,glycan array binding signal (z-score),[6],-0.251
same,glycan array binding signal (z-score),[7],-0.247
same,glycan array binding signal (z-score),[8],-0.255
same,glycan array binding signal (z-score),[9],-0.264
same,glycan array binding signal (z-score),[10],-0.289
same,glycan array binding signal (z-score),[11],-0.255
same,glycan array binding signal (z-score),[12],-0.256
same,glycan array binding signal (z-score),[13],-0.201
same,glycan array binding signal (z-score),[14],3.81
same,glycan array binding signal (z-score),[15],3.46
same,glycan array binding signal (z-score),[16],3.65
same,glycan array binding signal (z-score),[17],-0.267
same,glycan array binding signal (z-score),[18],-0.244
same,glycan array binding signal (z-score),[19],12.2
same,glycan array binding signal (z-score),[20],-0.001
same,glycan array binding signal (z-score),[21],3.95
same,glycan array binding signal (z-score),[22],3.9
same,glycan array binding signal (z-score),[23],3.84
same,glycan array binding signal (z-score),[24],4.36
same,glycan array binding signal (z-score),[25],3.94
same,glycan array binding signal (z-score),[26],4.48
same,glycan array binding signal (z-score),[27],-0.276
same,glycan array binding signal (z-score),[28],-0.218
same,glycan array binding signal (z-score),[29],-0.254
same,glycan array binding signal (z-score),[30],3.89
same,glycan array binding signal (z-score),[31],-0.255
same,glycan array binding signal (z-score),[32],-0.254
same,glycan array binding signal (z-score),[33],6.07
same,glycan array binding signal (z-score),[34],-0.248
same,glycan array binding signal (z-score),[35],-0.246
same,glycan array binding signal (z-score),[36],0.055
same,glycan array binding signal (z-score),[37],-0.259
same,glycan array binding signal (z-score),[38],-0.241
same,glycan array binding signal (z-score),[39],-0.215
same,glycan array binding signal (z-score),[40],-0.261
same,glycan array binding signal (z-score),[41],-0.223
same,glycan array binding signal (z-score),[42],-0.261
same,glycan array binding signal (z-score),[43],-0.255
same,glycan array binding signal (z-score),[44],-0.289
same,glycan array binding signal (z-score),[45],-0.301
same,glycan array binding signal (z-score),[46],-0.272
same,glycan array binding signal (z-score),[47],-0.234
